Screening results (PubChem BioAssay)
Tb PYK inh = qHTS of Trypanosoma Brucei Inhibitors. 410,000 compounds, 0.12% hits. Potency, µM (highest dose often 76.8 µM), for the others: at the highest dose activity, negative = inhibition, actives largely listed as inhibitors. pyruvate kinase (Trypanosoma brucei), Q57TT1. TbPYK enzyme, Kinase-Glo Plus ATP luminescence, 45 min; also: potency is read from the fitted curve at half-maximal effect; % is scaled to controls: 0 for no effect and ±100 for the full control effect; nearly all actives have a fitted effect of over 50% in size
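Assay buffer: 50 mM TEA pH 7.2, 100 mM KCl, 10 mM MgCl2, 0.05% BSA, 0.01% Tween-20. Pyruvate kinase from T. brucei plus substrate met compound, then ADP (130 uM final). Luminescence was read post 45 min RT.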
FBPA Giardia inh = qHTS Assay for Inhibitors of Fructose-1,6-bisphosphate Aldolase from Giardia Lamblia | A8B2U2 | purified Giardia FBPA | Potency, µM (top dose mostly 59.6 µM), for the others: at the top dose activity, negative = inhibition, most hits filed as inhibitors | 290,000 compounds, 0.71% hits; also: potency is read from the fitted curve at half-maximal effect; % is scaled to controls: 0 for no effect and ±100 for the full control effect; nearly all actives have a fitted effect of over 55% in size
Target sequence (A8B2U2 whole entry, looked up): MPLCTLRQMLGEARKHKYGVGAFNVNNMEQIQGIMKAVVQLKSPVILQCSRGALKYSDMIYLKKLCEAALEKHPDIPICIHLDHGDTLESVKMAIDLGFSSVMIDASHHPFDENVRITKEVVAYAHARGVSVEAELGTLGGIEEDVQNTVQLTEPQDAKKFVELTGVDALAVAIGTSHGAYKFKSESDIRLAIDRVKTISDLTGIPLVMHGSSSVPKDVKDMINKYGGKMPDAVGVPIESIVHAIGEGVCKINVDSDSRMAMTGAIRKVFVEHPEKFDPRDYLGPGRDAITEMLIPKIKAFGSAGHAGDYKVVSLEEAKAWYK
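40 nM FBPA preincubated 10 min at RT with compound (up to 57.5 uM final), then substrate plus GAPDH/TPI/NAD/arsenate coupling and diaphorase/resazurin added. Fluorescence read after 20 min at RT, 525/598 nm.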
LmPK inhibitor = qHTS Assay for Inhibitors of Leishmania Mexicana Pyruvate Kinase (LmPK) | 290,000 compounds, 0.37% hits | Q27686 | Potency, µM (highest dose often 57.5 µM), for inactives: at the top dose activity change, negative = inhibition, most hits filed as inhibitors | purified LmPK, Kinase-Glo ATP luminescence, 1 h; also: potency is read from the fitted curve at half-maximal effect; % is scaled to controls: 0 for no effect and ±100 for the full control effect
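ATP generated from ADP (0.1 mM) and PEP (0.5 mM) by 0.1 nM LmPK over 1 h at room temperature (pH 7.2 imidazole buffer) was detected by coupled luciferase luminescence. Values were normalized to uninhibited and no-enzyme wells.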
Cycloheximide cs = Cycloheximide Counterscreen for Small Molecule Inhibitors of Shiga Toxin; max response, %; cell reporter, cycloheximide protein synthesis inhibition counterscreen; 300,000 compounds, 12% hits; in the data active = max response mostly above about 13%, no sharp cut-off; inactive = mostly below about 14%; also: read at 38.3 µM for the half of the compounds with a filed dose; 0% is about no effect
Sm TGR inh = qHTS Assay for the Inhibitors of Schistosoma Mansoni Peroxiredoxins | Schistosoma mansoni thioredoxin glutathione reductase (TGR), Q962Y6 | purified TGR, DTNB reduction, TNB absorbance 405 nm | Potency, µM (doses to about 114 µM), for the others: at the highest dose activity change, negative = inhibition, most hits filed as inhibitors | 360,000 compounds, 3% hits | AID 485364, 2010; also: potency is read from the fitted curve at half-maximal effect; % is scaled to controls: 0 for no effect and ±100 for the full control effect; nearly all actives have a fitted effect of over 60% in size
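First, TGR (20 nM dispensed) and NADPH were mixed with compound. Second, a 15 min room-temperature incubation followed. Third, further NADPH and then DTNB were added to start the reaction. Finally, TNB absorbance was monitored kinetically.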
Shiga inhibitor = A qHTS for Small Molecule Inhibitors of Shiga Toxin | Vero cells, Shiga toxin protein synthesis inhibition reporter | inhibition, % at 38.7 µM | 290,000 compounds, 9.2% hits | AID 2315, 2010; in the data active = inhibition mostly above about 28%, no sharp cut-off; inactive = mostly below about 43%; also: 0% is about no effect
Starred values were filed as active, the others as inactive; i = inactive; ? = inconclusive; nt = no result given; + = active, no number; [ ] = another dose, or the depositor's remark. Many of the other results were omitted from the sample, so hits are more common in it than they were. Unless noted, calls follow the shape of the dose curve; as a rule, active = well fitted curve in the direction sought with a large enough effect; inconclusive = small, poorly fitted or top-dose-only effect, or another doubt; inactive = no such curve, though single readings can be large; an effect the other way counts as inactive or inconclusive.

SMILES	Tb PYK inh	FBPA Giardia inh	LmPK inhibitor	Cycloheximide cs	Sm TGR inh	Shiga inhibitor
FC(F)(F)c1ccc2c(c1)C1C=CCC1C(c1ccncc1)N2 (stereo not drawn)	-18.9%	-23.1%	-10.6%	1.1	-24.8%	-7.6
Clc1ccc(C2=CC(c3ccco3)n3ncnc3N2)cc1 (stereo not drawn)	-5.9%	-2.0%	-1.3%	-1.5	50.1µM*	-16.4
Cc1cccc(OCCNc2cc(N3CCOCC3)ccc2[N+](=O)[O-])c1	1.5%	-8.3%	0.5%	29.6*	-8.9%	26.0*
O=C(Nc1nc2ccc([N+](=O)[O-])cc2s1)C1CCCO1 (stereo not drawn)	-1.6%	0.6%	-4.8%	36.8*	nt	112.4*
O=c1c2cn[nH]c2nc(SCc2ccccc2F)n1-c1ccc(Br)cc1	-0.5%	-2.4%	10.9%	-2.6	0.0%	-10.2
COc1ccccc1-c1nc(-c2ccc(Br)o2)no1	-6.7%	-1.6%	-13.3%	97.0*	?	145.6*
CCOc1ccc(OCc2cccc(C(=O)N3CCOCC3)c2)cc1	-3.8%	-4.1%	-13.3%	100.6*	1.6%	127.3*
COc1ccc(S(=O)(=O)Nc2cc(C)c(O)c(S(=O)(=O)c3ccccc3)c2)cc1	3.4%	3.8%	11.6%	0.8	56.2µM*	10.4
Cc1ccc(/C=C2\SC(=O)N(CCC(=O)N3CCN(C)CC3)C2=O)cc1	-4.4%	-5.8%	5.0%	26.8*	-7.4%	45.0*
CC(NC(=O)c1cccc(N(C)C)c1)c1ccc(-n2ccnc2)cc1 (stereo not drawn)	-2.1%	nt	0.3%	1.5	0.0%	-3.8
CN(C)c1nc2ccc(OCCN3CCCCC3)cc2s1	5.5%	1.5%	-5.8%	42.1*	7.0%	56.7
O=C(NNC(=O)c1ccccc1[N+](=O)[O-])c1ccco1	-11.4%	-0.2%	-12.9%	10.9	-20.0%	13.0
CCSc1ccc(-c2ccc(C)cc2)nn1	-3.9%	-13.6%	-6.1%	27.7*	-2.3%	64.7*
Nc1ccc2nc(SCc3ccccc3F)sc2c1	-26.2%	-3.6%	-1.6%	70.8*	6.2%	87.3*
Cc1cc(C(=O)N/N=C/c2cccn2C)n[nH]1	2.0%	-3.1%	-15.6%	32.7*	-19.1%	+
Cc1c(NC(=O)c2ccc(-c3cccc([N+](=O)[O-])c3)o2)cccc1-c1nc2cc(Cl)ccc2o1	-4.1%	nt	nt	nt	35.5µM*	nt
CC(C)CC(=O)NC(=S)Nc1ccc(N2CCN(C(=O)c3cccs3)CC2)cc1	-0.5%	4.5%	4.4%	-1.8	?	12.8
Cc1ccc(C(C)C)c2c1C(c1ccc3c(c1)OCO3)CC(=O)O2 (stereo not drawn)	0.2%	9.6%[89.2 µM]	nt	5.5	nt	i
Cc1ccc(C(=O)Nc2cccc(C(=O)N/N=C/c3ccc(O)cc3)c2)cc1	1.1%	5.3%	0.3%	28.1*	-8.3%	34.1
CCN(CCn1cccn1)C(=O)CCc1nnc(-c2ccc3c(c2)OCO3)o1	1.9%	1.2%	-3.7%	-1.0	16.6%	40.7
O=C1OCc2ccc([N+](=O)[O-])cc21	2.8%	nt	nt	nt	nt	nt
CCCOc1cccc(C2C(C(=O)c3ccco3)=C(O)C(=O)N2CCN(CC)CC)c1 (stereo not drawn)	-9.8%	-19.2%	2.9%	-6.0	?	25.0
Cc1ccc(C(=O)/C=C/NNC(=O)c2ccccc2O)cc1	-0.3%	6.1%	6.1%	12.8	3.1%	20.9
CC(=O)Nc1ccc(-c2cc(NC(C)=O)n(-c3ccccc3)n2)cc1	0.4%	1.8%	-1.3%	-2.4	-4.9%	-18.0
CCc1ccc2c(c1)c(=O)c(C(=O)c1ccccc1)cn2CC(=O)Nc1ccc(C)c(Cl)c1	-0.7%	nt	nt	nt	-12.5%	nt
CC(C)N(C(=O)CSc1nnc(NC(=O)c2ccco2)s1)C(C)C	2.0%	17.9%	2.1%	-0.6	0.5%	-5.9
COc1ccc(C2=NC(c3ccccc3)CO2)cc1 (stereo not drawn)	nt	-3.5%	-8.4%	55.7*	-0.4%	96.4*
CCCc1nn(C)c(C(=O)Nc2ccc3ccccc3c2)c1Cl	-2.3%	-2.3%	-1.6%	49.2*	0.3%	53.7*
Cc1c(/C=C2\SC(=Nc3cccc(C(=O)O)c3)NC2=O)c2ccccc2n1C	-9.8%	18.5%	3.8%	9.7	1.1%	9.4
